Sfp PPTase inh – qHTS Assay for Inhibitors of Bacillus subtilis Sfp phosphopantetheinyl transferase (PPTase) | hit rate 3.5% among 310,000 | AID 1490, 2009 | Potency, µM, actives largely listed as inhibitors | Biochemical Sfp PPTase activity, qHTS; active = well fitted curve in the direction sought with a large enough effect; inconclusive = small, poorly fitted or top-dose-only effect, or another doubt; inactive = no such curve, though single readings can be large; an effect the other way counts as inactive or inconclusive;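 note: the enzyme is Sfp with the accession as filed and its product quenches rhodamine fluorescence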
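Fluorescence-quenching assay: 15 nM Sfp-PPTase preincubated 15 min at room temperature with compound, then 5 uM rhodamine-CoA and 12.5 uM BHQ-2-labelled YbbR peptide added. Fluorescence (ex 525/em 598 nm) read at start and after 30 min; difference gives rate.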
Coupling enz – qHTS Assay for Inhibitors of Fructose-1,6-bisphosphate Aldolase from Giardia Lamblia: Coupling assay counterscreen; activity change, negative = inhibition, % at 58.2 µM, hits read low; coupling enzyme system counterscreen, AmpLite Red fluorescence; hit rate 0.67% among 290,000; in the data active = activity change below about -30%
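Counterscreen lacking aldolase: glyceraldehyde-3-phosphate coupling-enzyme reagent preincubated 10 min at RT with compound (at 57.5 uM final), then substrate/coupling system with AmpLite Red added; fluorescence read at 525/598 nm after 20 min RT.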
NPSR antag – qHTS Assay for Antagonists of the Neuropeptide S Receptor: cAMP Signal Transduction. hit rate 1% among 220,000. Q6W5P4. Potency, µM (doses to about 38.3 µM), usual class: inhibitors. CHO-NPSR cells, cAMP TR-FRET, antagonist mode. AID 1461, 2008; active = well fitted curve in the direction sought with a large enough effect; inconclusive = small, poorly fitted or top-dose-only effect, or another doubt; inactive = no such curve, though single readings can be large; an effect the other way counts as inactive or inconclusive; note: nearly all actives have a fitted effect of over 50% in size
ALDH1A1 block – qHTS Assay for Inhibitors of Aldehyde Dehydrogenase 1 (ALDH1A1); Aldehyde dehydrogenase 1A1 (Homo sapiens), P00352; Purified ALDH1A1, NADH fluorescence, propionaldehyde substrate; Potency, µM (highest dose often 75.3 µM), most hits filed as inhibitors; hit rate 7.3% among 220,000
RGS12 GoLoco inh – qHTS Assay for Inhibitors of RGS12 GoLoco Motif Activity (Red Fluorophore) | AID 880, 2007 | Guanine nucleotide-binding protein G(i) subunit alpha-1 (Homo sapiens), P63096 | Potency, µM (doses to about 61.6 µM), usual class: inhibitors | Gai1:RGS12 GoLoco peptide FP, rhodamine, 10 min | hit rate 0.44% among 230,000; active = well fitted inhibition curve with a large enough effect, not every such curve was filed as active; inactive = no such curve, though single readings can be large or run the other way; note: nearly all actives have a fitted effect of over 30% in size
Target sequence (P63096 whole entry, looked up): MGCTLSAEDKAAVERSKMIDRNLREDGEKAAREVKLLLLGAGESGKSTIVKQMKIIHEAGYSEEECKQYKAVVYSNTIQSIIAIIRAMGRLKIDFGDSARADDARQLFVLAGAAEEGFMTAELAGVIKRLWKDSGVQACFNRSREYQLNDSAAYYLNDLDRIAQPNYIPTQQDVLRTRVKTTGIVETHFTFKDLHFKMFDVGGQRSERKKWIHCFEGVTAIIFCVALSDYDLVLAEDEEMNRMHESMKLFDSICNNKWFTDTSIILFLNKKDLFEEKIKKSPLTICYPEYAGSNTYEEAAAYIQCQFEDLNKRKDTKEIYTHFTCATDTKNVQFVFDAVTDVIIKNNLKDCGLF
JMJD2E inh – qHTS Assay for Inhibitors of Human Jumonji Domain Containing 2E (JMJD2E). AID 2147, 2009. hit rate 1.6% among 230,000. JMJD2E catalytic domain, FDH-coupled NADH fluorescence (FDH is formaldehyde dehydrogenase). Lysine-specific demethylase 4E (Homo sapiens), B2RXH2. Potency, µM (series often up to 57.1 µM), usual class: inhibitors; note: nearly all actives have a fitted effect of over 50% in size
Target sequence (B2RXH2 1-337 limits assumed): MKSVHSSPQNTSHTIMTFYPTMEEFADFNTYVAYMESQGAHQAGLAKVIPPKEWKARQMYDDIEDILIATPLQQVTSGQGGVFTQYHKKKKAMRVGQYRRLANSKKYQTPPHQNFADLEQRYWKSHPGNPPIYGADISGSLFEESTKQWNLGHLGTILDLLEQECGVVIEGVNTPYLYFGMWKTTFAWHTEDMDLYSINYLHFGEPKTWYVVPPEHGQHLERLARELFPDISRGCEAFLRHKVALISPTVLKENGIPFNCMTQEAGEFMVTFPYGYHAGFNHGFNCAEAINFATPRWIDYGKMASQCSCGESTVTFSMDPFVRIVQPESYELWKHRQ
Of the large screens only hits and unclear results are named; the others gave an inactive call; ! = a repeat was not active. The list is not random: actives were taken first. Their share in the collection is about 8.5%. Unless noted, calls come from the whole dose curve; as a rule, active = well fitted inhibition curve with a large enough effect (not every such curve was filed as active); inconclusive = small, poorly fitted or top-dose-only effect, or another doubt; inactive = no such curve, though single readings can be large or run the other way.

O=C(OCC(=O)N1c2ccccc2Sc2ccccc21)c1ccc[n+]([O-])c1	ALDH1A1 block 24µM
COc1ccc(-c2nnc3n2N=C(c2cc(OC)ccc2OC)CS3)cc1	none (no result: NPSR antag, ALDH1A1 block, RGS12 GoLoco inh, JMJD2E inh)
COc1ccc(C)cc1NS(=O)(=O)c1ccc(NS(=O)(=O)c2ccc(NC(C)=O)cc2)cc1	ALDH1A1 block 22.4µM
COc1cccc(/C=N/NC(=S)Nc2cccc(C(=O)O)c2)c1	ALDH1A1 block 32µM
CCOC(=O)c1c(NC(=O)CSc2nnc(CNc3ccc(Cl)cc3)o2)sc(C)c1C	ALDH1A1 block 11µM
Cc1ccc(C)n1-c1ccc(C(=O)N/N=C/c2ccncc2)cc1	ALDH1A1 block 17.8µM
CCc1cccc(C)c1NC(=S)NCC1CCN(c2ccc(OC)cc2)C1 (stereo unspecified)	ALDH1A1 block 10µM, JMJD2E inh inconclusive
N#Cc1c(/N=C/c2ccc(Br)s2)sc2c1CCC2	ALDH1A1 block inconclusive
CCCCc1ccc(CC(=O)O)cc1	Sfp PPTase inh inconclusive, ALDH1A1 block 14µM
Cc1ccc(NC(=S)c2ccncc2)c(C)c1	none (no result: NPSR antag, ALDH1A1 block, RGS12 GoLoco inh, JMJD2E inh)
O=C1C=CC(=O)N1c1ccc(Sc2ccc([N+](=O)[O-])cc2)cc1	Sfp PPTase inh 8.9µM, ALDH1A1 block 0.79µM
Cc1ccc(Oc2ccc(OCC(=O)NC(CC(C)C)C(=O)O)cc2)cc1 (stereo unspecified)	ALDH1A1 block 6.3µM
COc1cccc(/C=C2\CC(C)Cc3c2nc2ccccc2c3C(=O)O)c1OC (stereo unspecified)	Sfp PPTase inh 32µM (no result: NPSR antag, ALDH1A1 block, RGS12 GoLoco inh, JMJD2E inh)
Cc1cc2c(c(=O)o1)[C@@H](O)[C@H]1O[C@@H]1C2=O	ALDH1A1 block inconclusive (no result: NPSR antag, RGS12 GoLoco inh, JMJD2E inh)
Cc1cc(Nc2ccccc2)nc(NCc2ccccc2)n1	Sfp PPTase inh 25µM, JMJD2E inh inconclusive
C=CCN1C(=O)/C(=C2\SC(N3CCOCC3)=NC2=O)c2cc(Br)ccc21	ALDH1A1 block 3.55µM
O=C1CCCC2=C1C(c1cccs1)Nc1ccc3ncccc3c12 (stereo unspecified)	ALDH1A1 block inconclusive, JMJD2E inh inconclusive
CC1C(=O)N2CCCc3cc(S(=O)(=O)N(C)CCC#N)cc1c32 (stereo unspecified)	none (no result: NPSR antag, ALDH1A1 block, RGS12 GoLoco inh, JMJD2E inh)
Cc1ccsc1C1Nc2ccc3ncccc3c2C2=C1C(=O)CC(C)(C)C2 (stereo unspecified)	Coupling enz -31.2, ALDH1A1 block inconclusive
Cc1[nH]c(/C=C2/C(=O)Nc3ccc(S(=O)(=O)Cc4c(Cl)cccc4Cl)cc32)c(C)c1C(=O)N1CCCC1CN1CCCC1 (stereo unspecified)	Sfp PPTase inh inconclusive (no result: NPSR antag, ALDH1A1 block, RGS12 GoLoco inh, JMJD2E inh)
CCOc1cc(/C=C2\SC(=S)N(Nc3ccccc3)C2=O)ccc1O	Sfp PPTase inh inconclusive, NPSR antag inconclusive, ALDH1A1 block 11.2µM
Cc1cc(SCC(N)=O)nc(SCC(=O)c2ccccc2)n1	Sfp PPTase inh 44.7µM, ALDH1A1 block inconclusive
Cc1ccccc1Nc1nc(N)nc(CSc2nnnn2C)n1	none
CC(C)C(=O)Nc1c2c(nn1-c1ccc(F)cc1)CS(=O)(=O)C2	none (no result: NPSR antag, ALDH1A1 block, RGS12 GoLoco inh, JMJD2E inh)
CCc1ccc2[nH]c(=O)c(CN(Cc3ccccc3OC)Cc3nnnn3Cc3ccco3)cc2c1	NPSR antag inconclusive, ALDH1A1 block 25µM, JMJD2E inh inconclusive
NS(=O)(=O)c1ccc(NC(=S)Nc2ccc(C(=O)N3CCCCC3)cc2)cc1	ALDH1A1 block 17.8µM
O=[N+]([O-])c1ccc(-c2csc(Nc3ccccc3)[n+]2Cc2ccccc2)cc1	ALDH1A1 block 32µM
CS(=O)(=O)Nc1cccc(C2=NN(S(=O)(=O)c3ccccc3)C(c3ccco3)C2)c1 (stereo unspecified)	Sfp PPTase inh 56µM, ALDH1A1 block inconclusive
C#CCOC(=O)C[N+](C)(C)CC#Cc1ccccc1	none
CCOc1ccc(Br)cc1S(=O)(=O)Nc1ccc(Cl)c(S(=O)(=O)N(CC)c2ccccc2)c1	none
COc1ccc(C2=CC(=O)C=CC2=O)cc1	Sfp PPTase inh 3.16µM, Coupling enz -36.0, RGS12 GoLoco inh 3.55µM, JMJD2E inh 14.1µM (no result: ALDH1A1 block)
CC(C)[C@H](NC(=O)c1ccco1)C(=O)N(C)Cc1ccc(C(F)(F)F)cc1	none (no result: NPSR antag, ALDH1A1 block, RGS12 GoLoco inh, JMJD2E inh)
COc1ccccc1CNC(=O)c1ccc2c(=O)n(CCCN3CCCC3=O)c(=S)[nH]c2c1	ALDH1A1 block 2µM
COc1cc(S(=O)(=O)N2CCCCC2)c(OC)cc1Br	none
Clc1ccc(-c2nc3nc4ccccc4nc3n2Cc2ccco2)cc1	Sfp PPTase inh 7.08µM, NPSR antag inconclusive, ALDH1A1 block inconclusive
Cc1cc(C)nc(SCc2ccc(C(=O)N/N=C/c3cccc(O)c3O)cc2)n1	JMJD2E inh 3.2µM
CCCCNC(=O)N1CCN(C(=O)c2ccco2)CC1	none
CCN(CC)S(=O)(=O)c1cccc(NC(=S)NC(=O)/C=C/c2ccc(S(=O)(=O)N3CCOCC3)cc2)c1	none
COC(=O)C1=C(C(=O)OC)C(c2cc(Cl)ccc2O)c2sc(=O)[nH]c2S1 (stereo unspecified)	Sfp PPTase inh 79µM, ALDH1A1 block 32µM (no result: Coupling enz)
NS(=O)(=O)c1ccc(N/N=C/c2ccc(O)c(O)c2O)c([N+](=O)[O-])c1	Sfp PPTase inh 4µM, Coupling enz -46, JMJD2E inh 2.8µM (no result: ALDH1A1 block)
COc1cccc(CN2CCNC(=O)C2CC(=O)NCc2cn3ccc(C)cc3n2)c1OC (stereo unspecified)	JMJD2E inh inconclusive (no result: ALDH1A1 block)
NC(=O)N/N=C/c1c(O)ccc2oc3c(c12)CCCC3	JMJD2E inh 28.2µM (no result: ALDH1A1 block)
O=C(On1c(-c2ccccc2)nc2ccccc2c1=O)c1ccco1	ALDH1A1 block 8.9µM, JMJD2E inh 20µM
CN(C(=O)CSc1nc2c(cnn2-c2ccccc2)c(=O)[nH]1)C1CCS(=O)(=O)C1 (stereo unspecified)	none
O=C(Nc1cc(Cl)ccc1N1CCOCC1)c1cccnc1Cl	none (no result: ALDH1A1 block)
COc1ccc(C)cc1S(=O)(=O)NC1CC1	none (no result: NPSR antag, ALDH1A1 block, RGS12 GoLoco inh, JMJD2E inh)
COc1cccc(NC(=S)/C(=C(\[O-])c2ccc(OC(F)F)cc2)[n+]2ccccc2)c1	Sfp PPTase inh 50.1µM, ALDH1A1 block 20µM
Cc1cc(C(F)(F)F)nn1CC(=O)NNC(=S)Nc1ccc(Cl)cc1	ALDH1A1 block inconclusive
CCOc1ccc(S(=O)(=O)Nc2cc(S(=O)(=O)N(CC)CC)ccc2N2CCCC2)cc1	ALDH1A1 block 0.794µM
Cc1cc(/C=N/Nc2ccc([N+](=O)[O-])cn2)c(C)n1-c1ccccc1	ALDH1A1 block inconclusive
CCCCCCOc1ccc(N2C(=O)CC(N3CCC(C(=O)OCC)CC3)C2=O)cc1 (stereo unspecified)	ALDH1A1 block inconclusive

High-throughput results (PubChem BioAssay)
